# According to the supplement of paper PMC10338343:
# ± gives the standard deviation. In all, about 6,600 sequences were measured (“pre-steady-state target cleavage rate”: median about 0.07, highest 2% from about 0.72 on). The sample holds the highest values, similar sequences and a random draw of the others, so the mix is not that of the screen.
# Test system: MIWI (PIWIL1) piRISC loaded with Kctd7 piRNA (30 nt)
# Experiment: pre-steady-state target cleavage rate (min^-1); MIWI and MILI are mouse PIWI proteins and EfPiwi is from a freshwater sponge; tags in brackets are library labels; higher = faster piRNA-guided slicing of the target
# Conditions: guide: Kctd7 piRNA 5'p-UGUUAAUCUCUCAGAGAAGGUGACAGUGAU; auxiliary factor: 500 nM mouse GTSF1
# Method: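 Cleave-'n-Seq: a library of target RNAs (target site embedded in constant flanks, ACAGCATTCCGCGTTAGTGATATCCG... 5' flank; DNA-blocked outside the site) at 0.1 nM was incubated with 1 nM active mouse MILI or MIWI piRISC (synthetic 5'-monophosphorylated piRNA guide) with or without 500 nM mouse GTSF1 at 33 °C for 1 min to 16 h. Uncleaved targets were sequenced and normalised to non-target controls, and the pooled three trials were fitted to a burst-and-steady-state model to give the pre-steady-state cleavage rate (min^-1; k3 is constrained to at most 1e-4). Sequence is the target site only; target names encode pairing extent (gX:gY) and contiguous / 1-mismatch / 2-mismatch / bulge geometry. Fits with R² ≤ 0 are excluded.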
row,Sequence,pre-steady-state target cleavage rate
1,UUCACUGUCACCUUCUCUGAGAGAUUAACA [g2:g29:cont:t1A],0.717 ± 0.03
2,UUCACUCUCACCUUCUCUGAGAGAUUAACA,0.54 ± 0.028
3,AAGACUGUCACCUUCUCUGAGAGAUUAACA,0.786 ± 0.036
4,UUCACUGUCACCUGCUCUGAGAGAUUAACA,0.645 ± 0.031
5,UACAACUGUCACCUUCUCUGAGAGAUUAACA,0.744 ± 0.042
6,UACAUCUGUCACCUUCUCUGAGAGAUUAACA,0.66 ± 0.027
7,UAGUCUGUCACCGUUCUCUGAGAGAUUAACA,0.651 ± 0.041
8,UAGACUGUCACCUUCUCUGAGAGCAUUAACA,0.38 ± 0.025
9,UAGUGACUCACCUUCUCUGUGACAUUAACA,0.0765 ± 0.0076
10,UACACUGGCACCUUCUCUGAGAGAUUAACA,0.453 ± 0.12
11,UAGUGACACACCUUCUCAGAGAGAUUAAGA,0.0233 ± 0.0077
12,UAGUGACAGUGCUUCGCUGAGAGAUUAACA,0.00389 ± 0.0031
13,UAGUGACUCCACCUUCUCUGAGAGAUUAACA,0.415 ± 0.04
14,UAGUGACAGUGGAAGUCUGAGAUAUUAACA,< 0.0001
15,AUCACUGUCACCUGUCUCUGAGAGAUUAACA,0.651 ± 0.038
16,UAGACUGUCACCUUCUCUGUGAGAUUUUGA,0.0048 ± 0.0033
17,UAGUCUGUCACCUUCUCUGAGAGAUAAUGA,0.0204 ± 0.0082
18,UACACUCGUCACCUUCUCUGAGAGAUUAACA,0.77 ± 0.035
19,UAGACUGUCACCAUCUCUGAGAGAUUAAGA,0.112 ± 0.018
20,UACACUGUCAACCUUCUCUGAGAGAUUAACA,0.193 ± 0.016
21,UACACGUCACCUUCUCUGAGAGAUUAACA,0.737 ± 0.043
22,UAGUGACUCUCCUUCUCUGAGAGUUUAACA,0.035 ± 0.007
23,UAGUGACACAGCUUCUCUGAGAGAUUAUGA,0.00591 ± 0.0022
24,UAGUGACUCACCUUCUCUGAGAGGAUUAACA,0.172 ± 0.015
25,UUGACUGUCACGUUCUCUGAGAGAUUAACA,0.711 ± 0.037

row,Sequence,pre-steady-state target cleavage rate
1,AACACUCUCACCUUCUCUGAGAGAUUAACA,0.564 ± 0.035
2,UAGACUGUCACCGUUCUCUGAGAGAUUAACA,0.625 ± 0.041
3,UAAACUGUCACCUUCUCUGAGAGAUUAACA,0.677 ± 0.03
4,UAGACUGUCACCUUCUCUGAGAGAUUUACA,0.369 ± 0.049
5,UAGUGACAGACCUUCUCUGUGACAUUAACA,0.00672 ± 0.0033
6,AUCACUGUCACCGUUCUCUGAGAGAUUAACA,0.774 ± 0.052
7,UAGACUGUCACUCUUCUCUGAGAGAUUAACA,0.457 ± 0.032
8,UAGUGUGUCACCUUCUCUGAGAGAUUAUCA,0.219 ± 0.026
9,UACACUGUCACCUUCACUGAGAGUUUAACA,0.356 ± 0.081
10,UUCACUGUCACCUCUCUCUGAGAGAUUAACA,0.289 ± 0.022
11,AUCACUGUCACUUCUCUGAGAGAUUAACA,0.628 ± 0.044
12,UAGAGAGUCACCUUCUCUGAGAGAUUAACA,0.797 ± 0.035
13,UAGUGACAGACCUUCACUGAGAGUUUAACA,0.0305 ± 0.011
14,AUCGCUGUCACCUUCUCUGAGAGAUUAACA,0.825 ± 0.042
15,UUCACUGUCACCUUCUCUGAGCGAUUAACA,0.13 ± 0.0091
16,UAGUGAGUCACCUUCACUGAGAGAUUUUGA,0.0525 ± 0.017
17,UAGUGACUCACCUUCUGUGAGAGAUUAAGA,0.088 ± 0.02
18,UACACUGUCACCUUCACUGUGAGAUUAACA,0.116 ± 0.015
19,UAGUGACAGUGCUUCACUGAGAGAUUAACA,0.00805 ± 0.0033
20,UAGUGUGUCACCAUCUCUGACAGAUUAACA,0.222 ± 0.021
21,UAGUGAGUCACCUUGUCUGAGAGUUUAACA,0.0617 ± 0.013
22,AUUCACUGUCACCUUCUCUGAGAGAUUAACA,0.737 ± 0.036
23,AUCCACUGUCACCUUCUCUGAGAGAUUAACA,0.712 ± 0.046
24,AUCACUGUCAGGUUCUCUGAGAGAUUAACA,0.653 ± 0.043
25,UGCACUGUCACCUUCUCUGAGAGAUUAACA,0.726 ± 0.039

row,Sequence,pre-steady-state target cleavage rate
1,AUCACUGUCUGCUUCUCUGAGAGAUUAACA,0.74 ± 0.042
2,UAGACUGUCACCAUCUCUGUGAGAUUAACA,0.155 ± 0.013
3,UAGUGACUCACCUUCUCUCAGAGAUAAACA,0.0156 ± 0.0032
4,UAGUGUGUGACCUUCUCUGUGAGAUUAACA,0.206 ± 0.016
5,AUCUCUGUCACCUUCUCUGAGAGUUUAACA,0.711 ± 0.12
6,UAGACUGUCACUUUCUCUGAGAGAUUAACA,0.8 ± 0.043
7,UAGUGACAGUCCUUCUCUGAGGGAUUAACA,0.0348 ± 0.0076
8,AUCACGUCACCUUCUCUGAGAGAUUAACA,0.732 ± 0.041
9,AUCACUGUCACCUUCUCUGAGAGAUUAACA [g2:g30:cont:t1A],0.734 ± 0.035
10,AUCACUGUCACCUUCUCUGAGAGUUUAUCA,0.753 ± 0.19
11,UUGUCUGUCACCUUCUCUGAGAGAUUAACA,0.691 ± 0.031
12,UAGUGUGUCACCUUCUCUGAGUGAUUAUCA,0.00944 ± 0.0044
13,UAGUGACUCACCUUCUCUGAGAGAUUAAGA,0.194 ± 0.031
14,UAGACUGUCACGUUCUCUGAGAGAUUAACA,0.671 ± 0.042
15,AAUCACUGUCACCUUCUCUGAGAGAUUAACA,0.81 ± 0.043
16,UAGACUGUCACACUUCUCUGAGAGAUUAACA,0.607 ± 0.04
17,UUCAGUGUCACCUUCUCUGAGAGAUAAACA,0.264 ± 0.033
18,AUCACUGUCACCUUGUCUGAGAGAUUUUGA,1.4 ± 0.36
19,AUCACUGUCACCUUUCUGAGAGAUUAACA,0.532 ± 0.025
20,AUCACUGUUACCUUCUCUGAGAGAUUAACA,0.553 ± 0.033
21,UACACAGUCACCUUCUCUGAGAGAUUAACA,0.589 ± 0.038
22,UAGUCUGUCACCUUGCUCUGAGAGAUUAACA,0.47 ± 0.081
23,UACACUGUCACCUCUCUGAGAGAUUAACA,0.5 ± 0.035
24,UUCACGUCACCUUCUCUGAGAGAUUAACA,0.702 ± 0.03
